Screen size: about 310,000 compounds; about 14,000 (4.5%) showed an effect of 50% or more. Effects have a minus sign here. For the sample, strong results were picked, then their nearest neighbours and some compounds at random.
These compounds were tested against human ether-à-go-go-related gene (hERG) potassium channel (human, UniProt Q12809) (assay: primary screen, population patch clamp on CHO cells stably expressing hERG; higher = less effect of the substance).
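Note: peak tail current of the secondary pulse compared with the same well before compound.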

human ether-à-go-go-related gene (hERG) potassium channel, sequence (Q12809 whole entry, looked up): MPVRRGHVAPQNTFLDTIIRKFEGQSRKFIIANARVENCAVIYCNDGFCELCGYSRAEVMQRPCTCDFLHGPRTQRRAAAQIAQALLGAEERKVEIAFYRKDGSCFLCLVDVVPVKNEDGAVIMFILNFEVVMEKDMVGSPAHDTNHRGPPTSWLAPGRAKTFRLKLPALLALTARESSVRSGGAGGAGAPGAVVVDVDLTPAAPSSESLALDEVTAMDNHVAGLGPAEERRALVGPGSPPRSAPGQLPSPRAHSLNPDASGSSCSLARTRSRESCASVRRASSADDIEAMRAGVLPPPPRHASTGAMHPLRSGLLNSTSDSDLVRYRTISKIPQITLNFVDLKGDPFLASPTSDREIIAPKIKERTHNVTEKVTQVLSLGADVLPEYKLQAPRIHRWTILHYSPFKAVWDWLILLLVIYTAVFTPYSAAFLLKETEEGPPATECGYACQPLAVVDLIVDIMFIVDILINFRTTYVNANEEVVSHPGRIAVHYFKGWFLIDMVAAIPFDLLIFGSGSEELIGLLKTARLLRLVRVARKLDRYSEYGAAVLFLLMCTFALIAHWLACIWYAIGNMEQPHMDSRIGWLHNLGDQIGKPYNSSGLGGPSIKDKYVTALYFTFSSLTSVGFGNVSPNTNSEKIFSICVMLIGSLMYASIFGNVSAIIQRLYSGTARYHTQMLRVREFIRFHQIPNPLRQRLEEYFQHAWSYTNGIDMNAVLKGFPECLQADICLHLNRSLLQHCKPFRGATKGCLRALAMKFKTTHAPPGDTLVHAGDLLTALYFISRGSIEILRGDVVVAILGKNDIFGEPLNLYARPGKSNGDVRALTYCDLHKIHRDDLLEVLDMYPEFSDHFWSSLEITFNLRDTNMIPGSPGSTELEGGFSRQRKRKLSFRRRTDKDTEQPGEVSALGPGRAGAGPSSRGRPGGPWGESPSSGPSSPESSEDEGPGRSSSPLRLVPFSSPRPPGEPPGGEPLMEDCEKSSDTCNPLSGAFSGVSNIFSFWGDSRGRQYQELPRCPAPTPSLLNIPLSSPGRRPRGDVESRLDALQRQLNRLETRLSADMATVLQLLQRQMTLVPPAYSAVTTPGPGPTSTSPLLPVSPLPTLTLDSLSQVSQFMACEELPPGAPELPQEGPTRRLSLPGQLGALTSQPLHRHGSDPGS

Compound | hERG current change (%, negative = inhibition) at 10uM
Cc1csc(=O)n1CCC(=O)OCc1nnc(-c2ccc([N+](=O)[O-])cc2)o1 | -67.3%
CCNS(=O)(=O)c1ccc(CCC(=O)NCc2ccc(C)cc2)cc1 | -53.1%
O=C(CSc1ccc(-c2ccco2)nn1)c1ccc(F)cc1 | -25.8%
Nc1nc(-c2ccc(Cl)cc2)cn1N | -2.98%
COc1cccc(C(=O)NC2CCN(CC(=O)Nc3ccccc3Cl)CC2)c1 | -55.4%
O=C(C1=NN[C@@H]2C(=O)N(c3cccc(F)c3)C(=O)[C@H]12)C(c1ccccc1)c1ccccc1 | -19.2%
CC(C)N1CCN(CC2COc3ccccc3O2)CC1.Cl (stereo not shown) | -19.4%
O=C(Nc1ccc(-c2nc3ccccc3s2)cc1)C1=COCCO1 | 22.2%
CCCCNC(=O)CSc1nc2ccc(N3CCOCC3)cc2c(=O)n1CCc1ccccc1 | -19.3%
O=CNC1CCCc2c1[nH]c1ccc(Cl)cc21 (stereo not shown) | -9.15%
CC(O)C(O)C(O)C(O)C1NCCS1 (stereo not shown) | 6.81%
CCN1CCN(C(=O)c2nn(C)c3c2CS(=O)(=O)c2ccccc2-3)CC1 | 12%
Cn1nc(-c2ccc(N3CCOCC3)c(NS(=O)(=O)c3ccc(Cl)cc3)c2)c2ccccc2c1=O | -9.74%
O=[N+]([O-])c1ccc(Cl)c(/C=N/N2CCN(Cc3ccccc3)CC2)c1 | -1.74%
CCOC(=O)C(Cc1ccc(OC)c([N+](=O)[O-])c1)NC(=O)CCC(=O)Nc1ccc(C)cc1 (stereo not shown) | -26.2%
O=C(COc1ccc(S(=O)(=O)N2CCCCC2)cc1)N1CCN(Cc2ccccc2)CC1 | -32.5%
CC1CCCN(CC(=O)Nc2ccc(S(=O)(=O)N3CCCCC3)cc2)C1 (stereo not shown) | -15.7%
CCc1nc2ccccc2n1CC(=O)N1CCN(Cc2ccccc2)CC1 | -61.5%
CCN1CCc2c(sc(NC(=O)c3ccc(S(=O)(=O)N4CC(C)OC(C)C4)cc3)c2C(N)=O)C1 (stereo not shown) | -54.5%
COc1ccc(NC(=O)c2cccc(OC(F)F)c2)cc1Cl | -22.2%

Compound | hERG current change (%, negative = inhibition) at 10uM
O=C(Cc1cccs1)N1CCN(c2ccc(F)cc2)CC1 | -4.82%
O=C(CN1CCN(c2ccccc2)CC1)Nc1nccs1 | 5.11%
COc1cc(/C=C/CN2CCN(CCC(C)C)C(CCO)C2)ccc1O (stereo not shown) | 23%
Cc1cccc(NC(=O)[C@@H](NC(=O)[C@@H]2Cc3ccccc3CN2)C(C)C)c1 | -62.4%
COc1cccc(CNC(=O)COc2cccc(-n3cnnn3)c2)c1 | -18.9%
CCC(=O)N(C(=O)CC)N1CCN(c2ccncc2S(=O)(=O)N2CCCCC2)CC1 | -52.5%
O=C(/C=C/c1ccc(Cl)c(Cl)c1)NCCCn1ccnc1 | -41.7%
CCC(=O)OCc1c(C(F)(F)F)nn(C)c1Sc1ccc(F)cc1 | -8.79%
COc1ccc(CCN(C)CCCC(C#N)(c2cc(OC)c(OC)c(OC)c2)C(C)C)cc1OC.Cl (stereo not shown) | -64.1%
CCOC(=O)c1oc2ccccc2c1NC(=O)COc1cccc(OC)c1 | 10.4%
CCOc1ccc(S(=O)(=O)N2CCOCC2)cc1NS(=O)(=O)c1ccc(OC)c([N+](=O)[O-])c1 | -41.7%
CC(=O)C1C(c2ccc3ncccc3c2)NC(=O)NC1(O)C(F)(F)F (stereo not shown) | 10.9%
OC1(C(F)(F)F)CC(c2ccc3ccccc3c2)=NO1 (stereo not shown) | 4.45%
COC(=O)C1=C(N)Oc2c(oc(CO)cc2=O)C1c1ccc(F)cc1 (stereo not shown) | -7.85%
COc1cc(OC)cc(-c2nc(-c3ccccc3)no2)c1 | 5.45%
Cc1ccccc1CCN1CCCC(CN(C)C(=O)c2ccc3ncccc3c2)C1 (stereo not shown) | -30.3%
N#Cc1cccc(CN2CCC(=O)N([C@H](CO)c3ccccc3)CC2)c1 | -4.9%
COc1ccc(/C=N/c2nc3ccccc3n2CCN2CCCCC2)cc1OC | -14.3%
CCN(CC)C1=NC=CC(c2ccccc2)=CC1C (stereo not shown) | -55.1%
Cc1cc(N2CCCN(C)CC2)nc2cc(Cl)ccc12 | -61.7%

Compound | hERG current change (%, negative = inhibition) at 10uM
CN(C)C1=NC[C@H](Cc2ccccc2)N1CC1CCCC1 | -16.9%
CC1CCC(N2CCN(C(=O)c3ccccc3F)CC2)CC1.O=C(O)C(=O)O (stereo not shown) | -2.63%
O=C(CN1C(=O)NC2(CCCC2)C1=O)N1CCN(S(=O)(=O)c2cccc(C(F)(F)F)c2)CC1 | -5.43%
CCc1ccc(/C=c2\s/c(=C\C(=O)C(C)(C)C)[nH]c2=O)cc1 | 15.2%
COc1ccccc1Nc1nnc(SCc2cc(=O)n3ccsc3n2)s1 | -8.42%
O=S(=O)(c1ccc2c(c1)OCCO2)N1CCC(n2nnc3cc(C(F)(F)F)ccc32)CC1 | -16.4%
Nc1nn(S(=O)(=O)c2ccccc2)cc1-c1ccc([N+](=O)[O-])cc1 | -9.96%
Cc1ccc(OCCCn2ccnc2)c([N+](=O)[O-])c1 | -34.4%
N#CC1(NC(=O)CN2C(=O)NC(c3ccccc3)(c3ccccc3)C2=O)CCCC1 | -55%
CC1(C)Cc2c(cnn2-c2cccc(F)c2)C(NC(=O)CSc2ccccn2)C1 (stereo not shown) | -20.6%
O=C(CCCNC(=O)c1ccc(Cl)cc1)Nc1cccc(S(=O)(=O)N2CCCCC2)c1 | -20.2%
CC(=O)OC1COC(N2CCc3cc([N+](=O)[O-])ccc32)C(OC(C)=O)C1OC(C)=O (stereo not shown) | 2.87%
COCCN(CCOC)c1ncc(Cl)c(C(=O)c2c(C)cc3ccccn23)n1 | -4.6%
c1ccc(CNCCC(Cc2ccccc2)c2ccco2)cc1 (stereo not shown) | -54.8%
COC(=O)c1ccc(/C=N/NC(=O)c2cccc(F)c2)cc1 | 6.65%
CC(C)C[C@H](NC(=O)N1CC(=O)Nc2ccccc21)C(=O)N[C@@H](Cc1ccccc1)C(=O)O | 13.2%
O=C(O)c1ccc(N(c2ccccc2)c2ccccc2)cc1 | 2.69%
Cc1ccc(C)c(NC(=S)NNc2ccc(F)cc2F)c1 | 5.57%
